Assay [1] concerns the target Protein kinase C gamma type (Homo sapiens) (UniProt P05129). Conditions: at 1 µM.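 Also: each value is an averaged percent inhibition of the enzyme.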
Assay [2] has as its target T1, Protein kinase C iota type (Homo sapiens) (UniProt P41743).
T1 sequence (whole entry): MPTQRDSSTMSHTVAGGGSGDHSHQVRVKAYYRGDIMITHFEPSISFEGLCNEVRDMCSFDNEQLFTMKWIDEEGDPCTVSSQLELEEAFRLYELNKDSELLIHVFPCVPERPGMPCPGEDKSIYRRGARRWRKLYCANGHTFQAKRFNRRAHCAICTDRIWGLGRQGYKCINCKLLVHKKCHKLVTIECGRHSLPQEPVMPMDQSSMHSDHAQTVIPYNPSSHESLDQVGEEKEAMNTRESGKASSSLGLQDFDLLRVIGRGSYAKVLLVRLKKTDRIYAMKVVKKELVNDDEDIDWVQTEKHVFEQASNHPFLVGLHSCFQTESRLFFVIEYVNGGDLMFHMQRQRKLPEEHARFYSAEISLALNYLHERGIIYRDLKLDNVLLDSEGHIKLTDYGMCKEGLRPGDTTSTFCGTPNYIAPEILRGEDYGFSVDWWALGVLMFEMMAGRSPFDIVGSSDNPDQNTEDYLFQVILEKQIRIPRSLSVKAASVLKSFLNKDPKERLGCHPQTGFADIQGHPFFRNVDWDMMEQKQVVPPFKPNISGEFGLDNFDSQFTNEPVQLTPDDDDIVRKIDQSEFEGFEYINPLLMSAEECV
The settings on record: at 0.1 µM.

The target in assay [3] is T1, Protein kinase C iota type (Homo sapiens). The settings on record: at 1 µM.
Assay [4] deals with Protein kinase C theta type (Homo sapiens) (UniProt Q04759). The settings on record: at 0.1 µM.
For assay [5] the target is unchanged. The settings on record: at 1 µM.
Assay [6] addresses Protein kinase C beta type (Homo sapiens) (UniProt P05771). The settings on record: at 0.1 µM.
Assay [7] has the same target. The settings on record: at 1 µM.
Assay [8] deals with T2, Serine/threonine-protein kinase D1 (Homo sapiens) (UniProt Q15139).
T2 sequence (whole entry): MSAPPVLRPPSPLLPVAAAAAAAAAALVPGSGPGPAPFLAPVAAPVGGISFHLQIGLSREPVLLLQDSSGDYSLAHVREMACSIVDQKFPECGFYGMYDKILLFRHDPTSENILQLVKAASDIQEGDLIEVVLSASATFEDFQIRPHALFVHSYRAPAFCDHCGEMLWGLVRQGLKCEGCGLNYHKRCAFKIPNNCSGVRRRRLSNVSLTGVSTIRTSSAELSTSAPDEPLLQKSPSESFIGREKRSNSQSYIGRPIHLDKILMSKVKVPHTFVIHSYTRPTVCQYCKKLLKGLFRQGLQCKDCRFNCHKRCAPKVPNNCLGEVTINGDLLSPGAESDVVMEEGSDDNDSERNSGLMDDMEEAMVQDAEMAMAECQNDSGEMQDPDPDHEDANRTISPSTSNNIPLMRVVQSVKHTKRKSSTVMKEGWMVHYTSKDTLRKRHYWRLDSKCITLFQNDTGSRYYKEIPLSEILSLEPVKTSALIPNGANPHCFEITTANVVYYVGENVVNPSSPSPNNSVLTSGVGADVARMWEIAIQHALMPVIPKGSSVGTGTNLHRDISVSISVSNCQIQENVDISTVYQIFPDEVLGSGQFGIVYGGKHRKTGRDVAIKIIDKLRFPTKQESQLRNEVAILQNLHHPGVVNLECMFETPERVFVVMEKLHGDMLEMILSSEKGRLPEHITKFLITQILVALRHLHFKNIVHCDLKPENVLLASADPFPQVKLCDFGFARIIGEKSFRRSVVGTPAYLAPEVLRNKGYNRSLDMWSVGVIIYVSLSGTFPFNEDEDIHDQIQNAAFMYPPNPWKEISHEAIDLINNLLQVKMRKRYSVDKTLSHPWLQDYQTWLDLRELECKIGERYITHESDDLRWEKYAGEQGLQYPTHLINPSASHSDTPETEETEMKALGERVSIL
Conditions: at 0.1 µM.

Assay [9] has as its target T2, Serine/threonine-protein kinase D1 (Homo sapiens). Conditions: at 1 µM.
For assay [10], the target named is T3, Serine/threonine-protein kinase D2 (Homo sapiens) (UniProt Q9BZL6).
T3 sequence (whole entry): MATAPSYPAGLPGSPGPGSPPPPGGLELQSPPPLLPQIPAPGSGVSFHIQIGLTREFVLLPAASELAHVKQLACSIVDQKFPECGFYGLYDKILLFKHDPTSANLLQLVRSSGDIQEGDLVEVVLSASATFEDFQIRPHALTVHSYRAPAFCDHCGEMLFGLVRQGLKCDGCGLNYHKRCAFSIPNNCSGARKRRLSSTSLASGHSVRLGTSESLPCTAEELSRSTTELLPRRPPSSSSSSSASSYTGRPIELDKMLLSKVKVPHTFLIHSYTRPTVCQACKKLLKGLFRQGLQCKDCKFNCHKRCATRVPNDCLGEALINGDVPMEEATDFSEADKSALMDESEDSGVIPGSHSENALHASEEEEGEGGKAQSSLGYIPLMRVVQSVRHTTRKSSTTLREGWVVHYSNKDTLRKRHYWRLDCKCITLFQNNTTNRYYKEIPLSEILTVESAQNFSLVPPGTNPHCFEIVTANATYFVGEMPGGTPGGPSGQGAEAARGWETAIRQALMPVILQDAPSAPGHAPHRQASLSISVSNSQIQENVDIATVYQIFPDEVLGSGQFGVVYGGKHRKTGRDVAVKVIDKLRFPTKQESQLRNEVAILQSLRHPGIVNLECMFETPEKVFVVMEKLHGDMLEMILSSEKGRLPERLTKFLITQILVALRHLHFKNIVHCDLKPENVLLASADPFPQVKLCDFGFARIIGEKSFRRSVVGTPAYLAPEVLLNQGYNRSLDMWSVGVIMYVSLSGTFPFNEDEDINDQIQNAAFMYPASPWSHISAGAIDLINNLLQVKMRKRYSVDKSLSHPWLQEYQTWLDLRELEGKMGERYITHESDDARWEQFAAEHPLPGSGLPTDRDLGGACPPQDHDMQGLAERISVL
Conditions: at 0.1 µM.

The target in assay [11] is T3, Serine/threonine-protein kinase D2 (Homo sapiens). Conditions: at 1 µM.
Assay [12] deals with T4, Serine/threonine-protein kinase D3 (Homo sapiens) (UniProt O94806).
T4 sequence (whole entry): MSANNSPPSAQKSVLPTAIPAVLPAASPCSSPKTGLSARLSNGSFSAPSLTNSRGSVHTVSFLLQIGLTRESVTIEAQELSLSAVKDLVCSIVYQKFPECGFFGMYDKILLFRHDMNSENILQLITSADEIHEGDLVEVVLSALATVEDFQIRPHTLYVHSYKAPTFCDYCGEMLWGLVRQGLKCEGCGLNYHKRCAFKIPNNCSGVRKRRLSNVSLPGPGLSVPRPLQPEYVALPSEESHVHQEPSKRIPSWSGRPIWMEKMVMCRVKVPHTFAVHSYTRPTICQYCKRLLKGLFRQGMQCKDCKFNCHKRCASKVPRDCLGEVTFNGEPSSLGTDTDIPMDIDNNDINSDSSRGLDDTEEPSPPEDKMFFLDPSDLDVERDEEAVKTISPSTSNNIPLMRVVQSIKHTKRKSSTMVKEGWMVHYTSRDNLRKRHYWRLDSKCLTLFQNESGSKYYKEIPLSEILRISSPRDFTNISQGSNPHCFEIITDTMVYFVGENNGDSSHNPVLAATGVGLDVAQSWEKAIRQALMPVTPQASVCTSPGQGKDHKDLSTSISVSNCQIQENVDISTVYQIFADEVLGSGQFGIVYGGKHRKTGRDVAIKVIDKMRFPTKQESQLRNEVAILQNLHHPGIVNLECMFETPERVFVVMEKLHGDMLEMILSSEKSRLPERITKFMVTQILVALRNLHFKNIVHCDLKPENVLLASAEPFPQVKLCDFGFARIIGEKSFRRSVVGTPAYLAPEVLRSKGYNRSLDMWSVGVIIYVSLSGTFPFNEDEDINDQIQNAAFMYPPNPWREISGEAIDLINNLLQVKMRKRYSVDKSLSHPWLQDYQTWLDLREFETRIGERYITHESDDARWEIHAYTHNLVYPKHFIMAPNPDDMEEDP
Conditions: at 0.1 µM.

In assay [13] the target is T4, Serine/threonine-protein kinase D3 (Homo sapiens). Conditions: at 1 µM.
Assay [14] deals with T5, cGMP-dependent protein kinase 1 (Homo sapiens) (UniProt Q13976).
T5 sequence (whole entry): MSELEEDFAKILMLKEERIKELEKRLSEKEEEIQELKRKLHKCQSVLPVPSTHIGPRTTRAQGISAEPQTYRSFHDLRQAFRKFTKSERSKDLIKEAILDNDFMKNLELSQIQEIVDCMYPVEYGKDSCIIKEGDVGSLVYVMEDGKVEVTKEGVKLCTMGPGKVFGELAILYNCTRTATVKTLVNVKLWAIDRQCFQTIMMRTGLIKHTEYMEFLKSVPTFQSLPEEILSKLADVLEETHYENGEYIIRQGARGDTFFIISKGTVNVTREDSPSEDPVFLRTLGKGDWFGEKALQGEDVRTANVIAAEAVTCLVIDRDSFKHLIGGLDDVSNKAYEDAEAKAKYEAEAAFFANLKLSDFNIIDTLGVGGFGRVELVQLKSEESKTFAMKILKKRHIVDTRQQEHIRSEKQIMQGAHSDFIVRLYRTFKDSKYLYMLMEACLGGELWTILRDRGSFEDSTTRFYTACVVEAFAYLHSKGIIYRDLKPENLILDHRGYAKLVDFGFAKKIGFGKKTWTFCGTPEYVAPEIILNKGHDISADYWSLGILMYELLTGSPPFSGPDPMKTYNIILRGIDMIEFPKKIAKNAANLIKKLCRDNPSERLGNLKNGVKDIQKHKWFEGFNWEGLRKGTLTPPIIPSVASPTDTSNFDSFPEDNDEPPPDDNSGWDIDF
The settings on record: at 0.1 µM.

Assay [15] deals with T5, cGMP-dependent protein kinase 1 (Homo sapiens). Conditions: at 1 µM.
Assay [16] has as its target T6, cGMP-dependent protein kinase 2 (Homo sapiens) (UniProt Q13237).
T6 sequence (whole entry): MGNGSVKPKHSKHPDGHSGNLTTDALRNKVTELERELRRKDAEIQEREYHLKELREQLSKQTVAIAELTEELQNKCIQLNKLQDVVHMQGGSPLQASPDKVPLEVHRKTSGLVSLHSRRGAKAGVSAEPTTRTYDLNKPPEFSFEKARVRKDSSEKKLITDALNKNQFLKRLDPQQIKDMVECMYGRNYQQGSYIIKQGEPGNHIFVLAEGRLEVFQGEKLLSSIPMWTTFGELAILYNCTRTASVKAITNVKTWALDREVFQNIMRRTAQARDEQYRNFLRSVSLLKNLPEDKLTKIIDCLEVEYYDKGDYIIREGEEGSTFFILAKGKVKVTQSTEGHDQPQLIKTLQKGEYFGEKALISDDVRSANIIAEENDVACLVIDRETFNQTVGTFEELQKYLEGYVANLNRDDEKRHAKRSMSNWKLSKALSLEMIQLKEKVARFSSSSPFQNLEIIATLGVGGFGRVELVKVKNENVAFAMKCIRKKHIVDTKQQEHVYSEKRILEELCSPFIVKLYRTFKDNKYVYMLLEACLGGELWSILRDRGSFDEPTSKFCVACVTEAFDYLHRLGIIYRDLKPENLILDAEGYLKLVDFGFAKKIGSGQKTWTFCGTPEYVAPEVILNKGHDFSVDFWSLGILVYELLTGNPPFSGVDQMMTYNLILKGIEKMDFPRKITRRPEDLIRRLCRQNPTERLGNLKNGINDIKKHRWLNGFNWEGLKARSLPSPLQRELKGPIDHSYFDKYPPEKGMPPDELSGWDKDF
The settings on record: at 0.1 µM.

For assay [17], the target named is T6, cGMP-dependent protein kinase 2 (Homo sapiens). The settings on record: at 1 µM.
For assay [18], the target named is T7, cAMP-dependent protein kinase catalytic subunit PRKX (Homo sapiens) (UniProt P51817).
T7 sequence (whole entry): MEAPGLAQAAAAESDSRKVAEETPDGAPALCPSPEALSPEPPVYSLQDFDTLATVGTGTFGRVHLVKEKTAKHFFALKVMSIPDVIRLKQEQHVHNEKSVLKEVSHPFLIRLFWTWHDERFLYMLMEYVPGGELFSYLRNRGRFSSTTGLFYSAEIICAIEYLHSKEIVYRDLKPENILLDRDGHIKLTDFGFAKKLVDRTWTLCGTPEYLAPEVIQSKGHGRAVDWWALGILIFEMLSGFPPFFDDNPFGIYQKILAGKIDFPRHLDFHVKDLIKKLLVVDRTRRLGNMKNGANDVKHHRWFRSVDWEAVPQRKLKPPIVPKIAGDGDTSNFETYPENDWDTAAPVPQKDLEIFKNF
The settings on record: at 0.1 µM.

Assay [19] addresses T7, cAMP-dependent protein kinase catalytic subunit PRKX (Homo sapiens). Conditions: at 1 µM.
Assay [20] concerns the target Rho-associated protein kinase 1 (Homo sapiens) (UniProt Q13464). The settings on record: at 0.1 µM.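 Also: values are mean percent inhibition of ROCK1.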

This note sets out measurements from ChEMBL document CHEMBL1961873, “Compounds: GSK PKIS; Assays: Nanosyn kinase panel” (2012).

Sequence of Protein kinase C beta type (Homo sapiens) (P05771 2-671 limits assumed): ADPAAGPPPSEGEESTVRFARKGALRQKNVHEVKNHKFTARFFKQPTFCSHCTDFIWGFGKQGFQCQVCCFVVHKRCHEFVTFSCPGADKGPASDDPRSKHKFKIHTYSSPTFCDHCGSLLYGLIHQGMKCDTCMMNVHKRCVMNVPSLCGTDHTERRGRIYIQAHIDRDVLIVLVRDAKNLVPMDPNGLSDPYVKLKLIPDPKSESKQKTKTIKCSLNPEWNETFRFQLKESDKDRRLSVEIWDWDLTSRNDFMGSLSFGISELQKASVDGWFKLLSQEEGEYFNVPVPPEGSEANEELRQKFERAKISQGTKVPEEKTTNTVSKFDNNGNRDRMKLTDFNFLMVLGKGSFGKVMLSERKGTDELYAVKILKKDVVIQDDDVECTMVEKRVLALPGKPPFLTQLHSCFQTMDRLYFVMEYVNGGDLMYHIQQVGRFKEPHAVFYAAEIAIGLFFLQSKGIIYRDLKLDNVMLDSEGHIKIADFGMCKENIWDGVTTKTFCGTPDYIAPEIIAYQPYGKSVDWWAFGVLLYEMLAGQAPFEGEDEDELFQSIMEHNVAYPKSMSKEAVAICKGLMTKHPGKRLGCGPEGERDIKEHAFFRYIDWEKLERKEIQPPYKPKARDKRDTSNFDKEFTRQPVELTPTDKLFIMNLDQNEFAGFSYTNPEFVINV
Sequence of Protein kinase C theta type (Homo sapiens) (Q04759 whole entry, looked up): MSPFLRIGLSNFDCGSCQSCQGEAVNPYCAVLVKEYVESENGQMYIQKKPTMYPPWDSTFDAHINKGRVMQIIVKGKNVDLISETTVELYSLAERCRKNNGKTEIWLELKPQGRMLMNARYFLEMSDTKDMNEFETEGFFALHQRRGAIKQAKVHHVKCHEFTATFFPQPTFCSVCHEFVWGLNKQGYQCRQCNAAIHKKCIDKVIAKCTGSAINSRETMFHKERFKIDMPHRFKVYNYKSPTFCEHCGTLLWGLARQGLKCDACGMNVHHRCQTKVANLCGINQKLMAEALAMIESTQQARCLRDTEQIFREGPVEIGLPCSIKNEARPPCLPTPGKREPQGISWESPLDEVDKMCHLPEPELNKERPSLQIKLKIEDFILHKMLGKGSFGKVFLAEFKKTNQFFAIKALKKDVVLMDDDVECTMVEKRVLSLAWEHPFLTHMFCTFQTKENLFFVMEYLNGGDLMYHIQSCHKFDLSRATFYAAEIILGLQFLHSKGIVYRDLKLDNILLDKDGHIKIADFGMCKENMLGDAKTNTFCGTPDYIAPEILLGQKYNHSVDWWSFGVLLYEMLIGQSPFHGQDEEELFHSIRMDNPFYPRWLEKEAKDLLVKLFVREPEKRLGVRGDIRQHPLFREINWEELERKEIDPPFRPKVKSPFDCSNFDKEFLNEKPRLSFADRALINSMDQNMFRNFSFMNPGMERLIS
Sequence of Rho-associated protein kinase 1 (Homo sapiens) (Q13464 2-1354 limits assumed): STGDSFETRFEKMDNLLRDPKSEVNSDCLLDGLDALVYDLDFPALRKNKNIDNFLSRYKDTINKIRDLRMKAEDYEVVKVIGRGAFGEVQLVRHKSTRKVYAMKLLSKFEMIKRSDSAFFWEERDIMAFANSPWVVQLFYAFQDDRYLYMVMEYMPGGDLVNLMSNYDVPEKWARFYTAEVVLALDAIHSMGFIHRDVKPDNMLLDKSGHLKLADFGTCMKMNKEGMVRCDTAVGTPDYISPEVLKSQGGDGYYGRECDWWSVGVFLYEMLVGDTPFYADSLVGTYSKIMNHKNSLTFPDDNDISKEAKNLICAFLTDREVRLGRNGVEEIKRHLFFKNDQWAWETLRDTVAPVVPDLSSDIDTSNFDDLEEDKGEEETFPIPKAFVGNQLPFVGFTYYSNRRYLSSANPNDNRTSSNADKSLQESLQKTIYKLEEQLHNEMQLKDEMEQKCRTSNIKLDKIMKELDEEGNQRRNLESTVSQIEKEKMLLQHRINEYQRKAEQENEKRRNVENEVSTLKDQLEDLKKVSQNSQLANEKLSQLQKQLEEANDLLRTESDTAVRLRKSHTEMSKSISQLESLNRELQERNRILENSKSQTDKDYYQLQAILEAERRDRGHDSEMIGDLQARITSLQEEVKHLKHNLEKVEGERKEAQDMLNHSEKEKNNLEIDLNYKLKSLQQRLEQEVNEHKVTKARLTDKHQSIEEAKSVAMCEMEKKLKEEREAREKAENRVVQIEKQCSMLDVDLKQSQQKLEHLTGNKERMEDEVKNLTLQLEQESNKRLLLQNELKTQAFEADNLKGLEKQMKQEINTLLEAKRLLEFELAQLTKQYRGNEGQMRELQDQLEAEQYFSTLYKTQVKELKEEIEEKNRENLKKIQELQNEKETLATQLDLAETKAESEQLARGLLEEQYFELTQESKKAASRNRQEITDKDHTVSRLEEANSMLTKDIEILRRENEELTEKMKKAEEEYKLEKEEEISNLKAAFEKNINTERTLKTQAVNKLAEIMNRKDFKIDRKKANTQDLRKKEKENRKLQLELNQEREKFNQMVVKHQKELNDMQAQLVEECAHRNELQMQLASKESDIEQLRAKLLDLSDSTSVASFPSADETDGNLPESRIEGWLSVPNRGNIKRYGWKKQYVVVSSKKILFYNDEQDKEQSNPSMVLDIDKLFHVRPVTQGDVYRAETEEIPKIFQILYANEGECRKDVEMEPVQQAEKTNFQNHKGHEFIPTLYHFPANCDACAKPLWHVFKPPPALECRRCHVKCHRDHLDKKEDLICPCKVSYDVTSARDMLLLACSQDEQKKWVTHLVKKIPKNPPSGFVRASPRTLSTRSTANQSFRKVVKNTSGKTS

The term inhibition denotes the percentage by which the read-out fell short of the control. Lower therefore signals little suppression. Turning to `COc1cc2c(cc1Nc1nc(Nc3ccsc3C(N)=O)c3cc[nH]c3n1)N(C(=O)CN(C)C)CCC2(C)C`, the inhibition in [1] was 44%; in assay [2], 2.68%; in [3], 5.01%; in [4], 4.59%; in [5] it was 16.2%; in assay [6], 3.45%. For the same compound, the inhibition in [7] was 15%; in assay [8] it was 11.2%; in assay [9] it was 58.5%; in assay [10], 17.5%; in assay [11], 75.7%; in assay [12] it was 19.8%. Moreover, the inhibition in [13] was 75.7%; in assay [14] it was 3.61%; in assay [15] it was 8.75%; in [16] it was 4.41%; in assay [17], 9.54%; in [18], 2.19%. The values for the inhibition in assay [19] and in [20] were 6.05% and 25%, respectively.
On to `CC1=C(C(=O)Nc2cc(Cl)c3[nH]ncc3c2)C(c2ccc(C(F)(F)F)cc2)CC(=O)N1` (stereo not given), for which the inhibition was 3.46% in assay [1]; 1.43% in [2]; 1.11% in assay [3]; 5.67% in assay [4]; 28.3% in [5]; 1.98% in assay [6]. Further, the inhibition in assay [7] stood at 2.19%; in assay [8] it was 2.79%; in assay [9], 6.51%; in assay [10], 3.43%; in assay [11], 7.46%; in assay [12] it was 4.09%. Besides, the inhibition is 7.2% in [13]; 27.6% in assay [14]; 67.9% in assay [15]; 16.9% in assay [16]; 59.7% in assay [17]; 44.8% in [18]. Also, the inhibition in assay [19] is 79.7%; in assay [20] it was 70.7%.
